According to PubChem BioAssay:
Calls of active or inactive are those of the source. Unless noted, the rule behind the calls is not given here.

Tests used:
[1] = system: Wnt5a (protein binding on small-molecule microarray); assay: small molecules binding Wnt5a protein – biophysical, small-molecule microarray, 635/667 nm fluorescence, primary screen (AID 1142); settings: 635 nm fluorescence, higher = more signal;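 note: fluorescence read at 667 nm with signal to noise per printed feature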
[2] = ATP-based viability of Huh7 replicon cells – cell-based, CellTiter-Glo luminescence, basal, 48 h, cytotoxicity control for HCV replication inhibitor project, primary screen (AID 1143); settings: Huh7 HCV replicon, CellTiter-Glo luminescence, 48 h, higher = more signal, called active from +8 up or from −8 down unless noted;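 note: Huh7 hepatoma cells carrying a hepatitis C replication reporter with no stimulus; test concentration not given here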
[3] = Pseudomonas biofilm growth suppression – PAO1 strain, BacTiter-Glo luminescence, LB-PBS, primary screen (AID 1144); settings: P. aeruginosa PAO1 biofilm, 12 h, higher = more signal
[4] = basal CRE-LacZ reporter activity in PC12 – cell-based, unstimulated, primary screen (AID 1145); settings: no forskolin, luminescence, 4.5 h; higher = more signal, called active from +8 up or from −8 down unless noted
[5] = forskolin-driven CRE-LacZ activity in PC12 – cell-based, CRE-LacZ reporter, forskolin-stimulated, primary screen (AID 1146); settings: luminescence, 4.5 h; higher = more signal, called active from +8 up or from −8 down unless noted;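 note: PC12 cells with 6xCRE LacZ reporter stimulated by forskolin 10 µM; beta-galactosidase reporter signal reflecting CREB driven transcription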
[6] = molecular target: Streptavidin (Streptomyces avidinii) (UniProt P22629); assay: compounds binding control protein streptavidin – biophysical, small-molecule microarray, 635/667 nm fluorescence, artefact control for SMM compound annotation, primary screen (AID 1147); settings: higher = more signal;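 note: signal reflects streptavidin binding to arrayed compounds as a control protein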
Streptavidin (Streptomyces avidinii), sequence (P22629 whole entry, looked up): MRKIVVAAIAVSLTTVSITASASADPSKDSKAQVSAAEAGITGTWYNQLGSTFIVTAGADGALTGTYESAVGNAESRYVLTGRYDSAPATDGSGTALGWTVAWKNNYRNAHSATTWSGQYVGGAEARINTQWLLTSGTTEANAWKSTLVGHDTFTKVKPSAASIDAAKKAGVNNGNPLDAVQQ

[7] = probe aInhba binding on compound microarray – biochemical, small-molecule microarray, 635/667 nm fluorescence, primary screen (AID 1148); settings: higher = more signal; small-molecule microarray, probe aInhba, fluorescence unless noted;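 note: score merges 667nm spot fluorescence with signal-to-noise for antibody binding to printed compounds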
Torsin-1A (Homo sapiens) [8] = molecular target: Torsin-1A (Homo sapiens) (UniProt O14656); assay: TOR1A wild-type binding on microarray – cell lysate, small-molecule microarray, lysate, 635/667 nm, primary screen (AID 1149); settings: COS7 hTOR1A-WT lysate, 635 nm fluorescence, higher = more signal
Torsin-1A (Homo sapiens), sequence (O14656 whole entry, looked up): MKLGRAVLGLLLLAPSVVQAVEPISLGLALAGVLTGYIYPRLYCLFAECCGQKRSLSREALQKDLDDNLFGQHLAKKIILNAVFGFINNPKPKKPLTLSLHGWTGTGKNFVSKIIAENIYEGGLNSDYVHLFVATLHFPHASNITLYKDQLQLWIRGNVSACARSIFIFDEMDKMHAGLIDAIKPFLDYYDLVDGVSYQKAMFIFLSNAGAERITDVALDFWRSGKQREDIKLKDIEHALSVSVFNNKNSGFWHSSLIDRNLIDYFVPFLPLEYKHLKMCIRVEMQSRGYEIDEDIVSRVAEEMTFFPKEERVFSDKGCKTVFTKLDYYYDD

Torsin-1A (Homo sapiens) [9] = molecular target: Torsin-1A (Homo sapiens) (UniProt O14656); assay: torsin A mutant lysate binding on microarrays – cell lysate, small-molecule microarray, COS7 lysate, 635/667 nm fluorescence, primary screen (AID 1150); settings: COS7 hTOR1A mutant lysate, 635 nm fluorescence, higher = more signal;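 note: score pools 667 nm emission and signal to noise measuring lysate protein binding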
[10] = system: Sonic hedgehog protein (Shh); assay: Sonic hedgehog microarray binding compounds – biochemical, small-molecule microarray, 635/667 nm fluorescence, primary screen (AID 1151); settings: 635 nm fluorescence, higher = more signal;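 note: Shh protein binding to compounds spotted on small-molecule microarray slides; score combines spot fluorescence intensity with signal-to-noise across triplicate slides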
[11] = optical density shifts of acrAB sulA E. coli – strain DRC41, OD650, 48 h, E. coli filamentation inducer project, primary screen (AID 1152); settings: higher = more signal, called active from +8 up or from −8 down unless noted;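 note: E. coli MC1000 strain DRC41 lacking acrAB efflux pump and sulA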
[12] = probe aLefty1 binding on compound microarray – biochemical, small-molecule microarray, 635/667 nm fluorescence, primary screen (AID 1153); settings: higher = more signal; small-molecule microarray, probe aLefty1, fluorescence unless noted;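 note: score merges spot fluorescence with signal-to-noise ratio from the scanned slide images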
[13] = plasmodial surface anion channel blockers, osmotic lysis – cell-based, P. falciparum Indochina, OD700, 1 h, primary screen (AID 1154); settings: P. falciparum Indochina infected RBC osmotic lysis; higher = more signal, called active from +8 up or from −8 down unless noted
[14] = plasmodial surface anion channel blockers, osmotic lysis – cell-based, P. falciparum Indochina, OD700, 2 h, primary screen (AID 1155);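 note: lysis reports solute entry through the parasite surface anion channel PSAC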; settings: P. falciparum Indochina infected erythrocytes; higher = more signal, called active from +8 up or from −8 down unless noted
[15] = changes in parasitized red cell lysis, either direction – P. falciparum Indochina, OD700, 3 h, PSAC antagonist project, primary screen (AID 1156); settings: P. falciparum-infected erythrocytes, osmotic lysis; higher = more signal, called active from +8 up or from −8 down unless noted
[16] = plasmodial surface anion channel blockers, osmotic lysis – cell-based, P. falciparum Indochina, OD700, 18 h, primary screen (AID 1157); settings: P. falciparum Indochina infected erythrocytes, osmotic lysis OD700, 18 h; higher = more signal, called active from +8 up or from −8 down unless noted
[17] = S6 kinase pathway phospho-S6 level changes – cell-based, A549, cytoblot, luminescence, serum-stimulated, primary screen (AID 1158); settings: 5 h, higher = more signal;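 note: serum-stimulated A549 lung adenocarcinoma cells; signal is phosphorylated S6 detected by cytoblot immunostaining with HRP secondary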
[18] = molecular target: NADPH oxidase 2 (Homo sapiens) (UniProt P04839); assay: compounds shifting NOX2 Amplex Red fluorescence – cell-based, HEK293-NOX2, PMA-stimulated, NOX inhibitor project, primary screen (AID 1159); settings: 45 min; higher = more signal, called active from +8 up or from −8 down unless noted; note: test concentration not given here
NADPH oxidase 2 (Homo sapiens), sequence (P04839 whole entry, looked up): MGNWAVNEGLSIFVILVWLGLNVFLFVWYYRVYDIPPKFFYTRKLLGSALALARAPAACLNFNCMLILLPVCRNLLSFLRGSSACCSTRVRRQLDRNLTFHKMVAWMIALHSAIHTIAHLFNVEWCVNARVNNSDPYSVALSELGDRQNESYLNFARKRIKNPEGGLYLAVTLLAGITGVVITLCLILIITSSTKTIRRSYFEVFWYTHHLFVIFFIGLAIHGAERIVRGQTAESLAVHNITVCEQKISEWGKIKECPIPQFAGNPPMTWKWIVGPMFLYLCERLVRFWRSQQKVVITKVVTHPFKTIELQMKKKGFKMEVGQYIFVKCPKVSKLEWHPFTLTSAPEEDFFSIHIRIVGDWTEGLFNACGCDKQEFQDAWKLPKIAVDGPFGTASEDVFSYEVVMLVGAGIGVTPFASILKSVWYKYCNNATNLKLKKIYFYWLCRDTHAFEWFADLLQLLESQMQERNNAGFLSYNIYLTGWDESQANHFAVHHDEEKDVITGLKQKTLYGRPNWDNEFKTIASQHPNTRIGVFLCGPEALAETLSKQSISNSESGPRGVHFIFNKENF

[19] = molecular target: NADPH oxidase 4 (Homo sapiens) (UniProt Q9NPH5); assay: compounds shifting NOX4 Amplex Red fluorescence – cell-based, HEK293-NOX4, tetracycline-induced, NOX inhibitor project, primary screen (AID 1160); settings: HEK293-NOX4, Amplex Red H2O2 fluorescence, 45 min; higher = more signal, called active from +8 up or from −8 down unless noted
NADPH oxidase 4 (Homo sapiens), sequence (Q9NPH5 whole entry, looked up): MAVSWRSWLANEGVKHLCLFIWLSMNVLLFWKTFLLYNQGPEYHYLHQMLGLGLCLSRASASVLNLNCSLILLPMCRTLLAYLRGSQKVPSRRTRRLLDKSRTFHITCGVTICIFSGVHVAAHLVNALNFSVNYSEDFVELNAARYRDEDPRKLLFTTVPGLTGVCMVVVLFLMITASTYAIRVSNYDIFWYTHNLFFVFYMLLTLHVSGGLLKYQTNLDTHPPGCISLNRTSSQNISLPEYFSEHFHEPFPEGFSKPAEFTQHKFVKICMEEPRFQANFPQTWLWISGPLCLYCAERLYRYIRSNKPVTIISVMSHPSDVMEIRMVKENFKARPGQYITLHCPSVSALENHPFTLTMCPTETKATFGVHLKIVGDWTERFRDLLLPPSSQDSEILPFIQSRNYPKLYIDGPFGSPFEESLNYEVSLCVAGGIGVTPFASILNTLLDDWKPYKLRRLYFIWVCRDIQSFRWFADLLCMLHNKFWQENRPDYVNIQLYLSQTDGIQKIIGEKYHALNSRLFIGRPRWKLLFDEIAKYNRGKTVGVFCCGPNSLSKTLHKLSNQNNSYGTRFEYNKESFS

[20] = molecular target: NADPH oxidase 5 (Homo sapiens) (UniProt Q96PH1); assay: compounds shifting NOX5 Amplex Red fluorescence – cell-based, HEK293-NOX5, NOX inhibitor project, primary screen (AID 1161); settings: HEK293-NOX5, ionomycin, 45 min, higher = more signal
NADPH oxidase 5 (Homo sapiens), sequence (Q96PH1 whole entry, looked up): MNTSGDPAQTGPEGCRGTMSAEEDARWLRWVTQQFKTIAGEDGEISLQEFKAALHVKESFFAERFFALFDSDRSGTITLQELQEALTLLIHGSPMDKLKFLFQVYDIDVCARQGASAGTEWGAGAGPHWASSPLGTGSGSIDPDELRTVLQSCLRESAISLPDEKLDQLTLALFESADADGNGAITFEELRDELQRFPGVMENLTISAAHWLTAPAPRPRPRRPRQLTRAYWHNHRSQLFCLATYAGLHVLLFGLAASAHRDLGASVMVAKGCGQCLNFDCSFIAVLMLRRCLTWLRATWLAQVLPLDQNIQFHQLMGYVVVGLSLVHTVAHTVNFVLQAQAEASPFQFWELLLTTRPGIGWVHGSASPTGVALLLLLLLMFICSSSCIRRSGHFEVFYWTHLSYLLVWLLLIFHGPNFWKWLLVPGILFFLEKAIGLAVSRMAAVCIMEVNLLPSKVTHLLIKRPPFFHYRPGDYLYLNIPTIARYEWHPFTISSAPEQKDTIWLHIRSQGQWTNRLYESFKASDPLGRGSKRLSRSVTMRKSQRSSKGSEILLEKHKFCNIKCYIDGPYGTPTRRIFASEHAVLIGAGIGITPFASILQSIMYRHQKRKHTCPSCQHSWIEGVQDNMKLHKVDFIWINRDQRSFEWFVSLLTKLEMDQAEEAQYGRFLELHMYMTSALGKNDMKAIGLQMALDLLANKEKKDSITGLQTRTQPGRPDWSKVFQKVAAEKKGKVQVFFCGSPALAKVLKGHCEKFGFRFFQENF

Row | SMILES | composite z-score [1] | z-score [2] | z-score [3] | z-score [4] | z-score [5] | composite z-score [6] | composite z-score [7] | composite z-score (Torsin-1A (Homo sapiens) [8]) | composite z-score (Torsin-1A (Homo sapiens) [9]) | composite z-score [10] | z-score [11] | composite z-score [12] | z-score [13] | z-score [14] | z-score [15] | z-score [16] | z-score [17] | z-score [18] | z-score [19] | z-score [20]
1 | CCCc1cc2c(n1Cc1ccc(C)cc1)C(C)C1CN(C(=O)c3ccccc3)C(C)(C(=O)OC)C21 (stereo not given) | 0.667 | -2.69 (inactive) | 0.426 (inactive) | 1.53 (inactive) | 1.57 (inactive) | 1.23 | 0.643 | 0.55 | 1.06 | -0.2 | -0.692 (inactive) | 1.33 | 1.5 (inactive) | -0.732 (inactive) | 0.454 (inactive) | -1.81 (inactive) | 1.39 | -0.714 (inactive) | -0.757 (inactive) | -3.63
2 | OCc1ccc(C2=CC(c3cccs3)N(Cc3cccc(OC(F)(F)F)c3)CC2)cc1 (stereo not given) | 0.136 | -4.06 (inactive) | 1.28 (inactive) | 1.54 (inactive) | -0.162 (inactive) | -0.0232 | -0.0719 | 0.761 | 1.16 | 1.05 | -0.915 (inactive) | -0.148 | 3.92 (inactive) | 1.2 (inactive) | -0.18 (inactive) | 0.822 (inactive) | -0.0923 | 0.655 (inactive) | -0.666 (inactive) | -1.38
3 | COC(=O)NCC=Cc1nc(CCC=CC(=O)O[C@H]2CC3CC(=O)O[C@@H](C=CCC(C)C)C[C@@H]4CC[C@H](C)[C@@H](C[C@@H](OC)C[C@H](C2)O3)O4)co1 | -0.335 | -3.73 (inactive) | 0.881 (inactive) | 0.106 (inactive) | -1.96 (inactive) | -0.875 | -0.159 | -0.429 | -0.653 | 0.0788 | -0.0987 (inactive) | -0.213 | 0.465 (inactive) | 0.0987 (inactive) | -0.0546 (inactive) | -0.195 (inactive) | -0.975 | 0.902 (inactive) | 0.594 (inactive) | -0.00689
4 | C=C(CC1(CNP(=O)(c2ccccc2)c2ccccc2)CC1)c1ccccc1 | 0.0774 | -0.649 (inactive) | 0.366 (inactive) | -0.182 (inactive) | -0.418 (inactive) | -0.0187 | 0.102 | -0.27 | 0.449 | -1.31 | -0.822 (inactive) | 0.241 | 1.41 (inactive) | 0.453 (inactive) | 1.07 (inactive) | 0.519 (inactive) | -0.254 | -0.335 (inactive) | -0.4 (inactive) | -2.42
5 | CCc1cc2c(nc1CC)CCN(CCC(C)=NOC)C2 | 0.148 | -0.295 (inactive) | -1.01 (inactive) | 1.82 (inactive) | -0.26 (inactive) | 0.496 | -0.0645 | 1.23 | 1.57 | 1.05 | -1.88 (inactive) | 0.393 | 1.69 (inactive) | 1.29 (inactive) | 0.194 (inactive) | 0.612 (inactive) | 0.481 | -0.0413 (inactive) | -1.48 (inactive) | 1.13
6 | OCc1ccc(C2=CC(C3CC3)N(Cc3sc4ccccc4c3Cl)CC2)cc1 (stereo not given) | 0.074 | -3.22 (inactive) | -0.259 (inactive) | 7.14 (inactive) | -2.05 (inactive) | 0.337 | 0.0028 | 0.771 | 0.679 | 1.65 | -2 (inactive) | 0.0253 | 13.6 (active) | 2.7 (inactive) | 0.258 (inactive) | 1.51 (inactive) | -0.627 | 0.703 (inactive) | -1.07 (inactive) | -1.55
7 | CCCc1cc2c(n1Cc1ccco1)C(C)C1CN(C(=O)c3ccccc3)C(C)(C(=O)OC)C21 (stereo not given) | 0.326 | -2.79 (inactive) | 0.666 (inactive) | 0.394 (inactive) | 0.718 (inactive) | 1 | 0.173 | 0.556 | 0.944 | 0.357 | -2.11 (inactive) | 0.439 | 5.21 (inactive) | 0.63 (inactive) | 0.952 (inactive) | 0.495 (inactive) | -0.11 | -1.61 (inactive) | -6.73 (inactive) | -3.84
8 | CCCc1cc2c(n1CCO)C(C)C1CN(C(=O)c3ccccc3)C(C)(C(=O)OC)C21 (stereo not given) | 0.559 | -0.938 (inactive) | 0.251 (inactive) | 1.74 (inactive) | 0.444 (inactive) | 1.04 | 0.414 | 0.726 | 1.02 | -0.898 | -1.14 (inactive) | 0.549 | 2.33 (inactive) | 0.196 (inactive) | 0.101 (inactive) | 0.618 (inactive) | -0.199 | 0.0961 (inactive) | -2.55 (inactive) | -2.35
